# Assay results from PubChem BioAssay (NCATS).
# Inconclusive results are not listed. A call without a number means that no potency is given here. Calls of active or inactive are those of the source. The call rests on the fitted dose curve; in most records, active means well fitted inhibition curve with a large enough effect; inconclusive means small, poorly fitted or top-dose-only effect; inactive means flat fitted curve, though single readings scatter.
# Molecular target: Calcium and integrin-binding protein 1 (Homo sapiens) (UniProt Q99828)
# Experiment: Primary qHTS for Identification of Calcium Integrin Binding Protein 1 (CIB1) Competitor (AID 1508620);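 further: GST tagged CIB1 binding a fluorescein labelled alphaIIb integrin peptide tracer; top concentration of the series differs between compounds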
# Details: CIB1-GST / FITC-alphaIIb peptide fluorescence polarization; series mostly up to 114 µM
# Procedure, shortened: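 CIB1-GST (1 uM final) and compound incubated 15 min at room temperature before adding FITC-alphaIIb peptide tracer (100 nM final). Competition for binding read by fluorescence polarization (ex 480, em 540) after another 15 min at room temperature.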
# Chain of Calcium and integrin-binding protein 1 (Homo sapiens) (Q99828 whole entry, looked up): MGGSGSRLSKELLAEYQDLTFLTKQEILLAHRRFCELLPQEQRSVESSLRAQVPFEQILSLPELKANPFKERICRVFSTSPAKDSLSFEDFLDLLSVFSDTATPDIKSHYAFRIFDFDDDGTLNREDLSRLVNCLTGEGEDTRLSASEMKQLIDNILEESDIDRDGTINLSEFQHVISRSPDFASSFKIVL
row,Compound,Potency
1,COc1ccc(C(=O)Nc2ccc(-c3nc4ccccc4[nH]3)cc2)cc1F,inactive
2,Cc1cc(C)n2ncc(C(=O)Nc3ccc4c(c3)OCO4)c2n1,inactive
3,O=C1CCCC2=C1C(c1[nH]ncc1Cl)NC(=NCc1ccncc1)N2 (stereo not given),inactive
4,Cc1noc(C)c1-c1ccc2ncnc(NCc3cc(F)cc(F)c3)c2c1,inactive
5,Cc1cc(C)n2ncc(C(=O)Nc3cc(Cl)cc(Cl)c3)c2n1,inactive
6,Cc1cnc(N2CCC(C(N)=O)CC2)nc1-c1cccc(N(C)C)c1,inactive
7,Cc1ccnc(NC(=S)N[C@@H]2CCN(c3cccc(C(F)(F)F)c3)C2)c1,inactive
8,COc1ccc(CN(Cc2ccccc2)C(=O)c2ccccc2O)cc1COc1ccc(NC(C)=O)cc1,inactive
9,Cc1cc(C)n2ncc(C(=O)Nc3ccc(Br)cc3)c2n1,inactive
10,Cc1cc(C)nc(NC(=S)N2CCN(c3ccc4occc4c3)CC2)c1,inactive
11,Fc1cc(Nc2nc(-c3ccncc3)nc3ccccc23)ccc1-c1cc(F)c(F)c(F)c1,inactive
12,Cc1cc(C)nc(NC(=S)N2CCN(c3ccc(S(C)(=O)=O)cc3F)CC2)c1,inactive
13,COc1ccc(C2Nc3ccccc3C(=O)N2Cc2ccco2)cc1COc1ccc(N)cc1 (stereo not given),inactive
14,O=C(NCCc1nc2ccccc2n1CCOc1ccc(F)cc1)C1CCCCC1,inactive
15,O=C(Nc1cccnc1)c1cccs1,inactive
16,Cc1cccc(C[C@H](C(=O)O)N2C(=O)c3ccc(C(=O)O)cc3C2=O)c1,inactive
17,Cc1cc(NC(=O)Nc2nnc(-c3ccncc3)s2)ccc1F,inactive
18,Cc1cc(NS(=O)(=O)c2ccc(NC(=O)Cc3ccc(Cl)c(C(F)(F)F)c3)cc2)no1,inactive
19,CC(=O)Nc1sc2c(c1-c1nc3ccccc3s1)CCS(=O)(=O)C2,inactive
20,Clc1ccccc1CSc1nc2ncc(Br)cc2[nH]1,inactive

row,Compound,Potency
1,CC(C)c1cccc(-n2cnc3cc(C(=O)N4CCCCC4)ccc32)c1,inactive
2,Cc1c(P(=S)(c2ccccc2)c2ccccc2)c2ccccc2n1C(=O)NCc1ccccc1,inactive
3,Cc1cc2c(s1)c1c(n2C)C(=O)N(Cc2ccccc2F)C1,inactive
4,O=C(CNC(=O)c1ccccc1)OC(Cc1ccccc1)C(=O)Nc1cc(C(F)(F)F)ccc1Cl (stereo not given),inactive
5,O=C(c1ccccc1)N1CCN(c2nc(-c3ccc(Br)cc3)cs2)CC1,inactive
6,COc1cc(O)c(C(CC(=O)N2CCCCCC2)c2ccc3c(c2)OCO3)c(OC)c1 (stereo not given),inactive
7,O=C1CCCC2=C1C(c1ccc(Cl)cc1)N=C(Nc1nc3ccccc3o1)N2 (stereo not given),inactive
8,N#Cc1c(-c2ccc(OCCOCCOCCNC(=O)CCCC[C@@H]3SC[C@@H]4NC(=O)N[C@@H]43)cc2)no[n+]1[O-],inactive
9,COc1ccc(C2c3c(n(CCCc4ccccc4)cnc3=N)Oc3ccc4ccccc4c32)cc1OC (stereo not given),inactive
10,O=C1c2ccccc2C(=O)N1c1ccc(Cl)cc1,inactive
11,N#Cc1nc(Nc2cccc(Cl)c2)c2ncn(C3CCCC3)c2n1,inactive
12,CCc1cccc(Nc2nn3c(=O)c4ccccc4nc3s2)c1,inactive
13,COc1cccc(Nc2nc(C#N)nc(NC3CCCC3)n2)c1,inactive
14,COC(=O)c1ccc(-c2c(NC(C)=O)sc3c2CCNC3)cc1,inactive
15,C(#Cc1cccs1)c1cccnc1,inactive
16,CCOc1ccc(C(=O)Oc2ccc(-c3nc4ccccc4[nH]3)cc2)cc1[N+](=O)[O-],inactive
17,O=C(OCC#CCSc1nnc(-c2cccc3ccccc23)o1)c1csc2ccccc12,inactive
18,Cc1cc(-c2nnc3n2CCCCC3)c(C)n1-c1ccc(Br)cc1,inactive
19,Oc1cc(Nc2ccc(N3CCCCC3)cc2)cc2cccnc12,inactive
20,O=C(Nc1ccc(Br)cc1)Nc1nnc(-c2ccncc2)s1,inactive
